According to PubChem BioAssay AID652054 (National Center for Advancing Translational Sciences (NCATS), 2013):
Hit rate of the full screen: of about 360,000 compounds, about 9,100 (2.5%) were called active. Another 4% or so got no clear call; they are omitted. What follows is part of a selection rich in actives, with near analogues and random picks from the rest. A number with no mark means an inactive call. Cut-off read from the data, not from the text of the source: active = max response below about -50%; inconclusive = no clear call, values can overlap the other calls; inactive = above that.

Target: D(3) dopamine receptor (Homo sapiens) (UniProt P35462)
Sequence (P35462 whole entry, looked up): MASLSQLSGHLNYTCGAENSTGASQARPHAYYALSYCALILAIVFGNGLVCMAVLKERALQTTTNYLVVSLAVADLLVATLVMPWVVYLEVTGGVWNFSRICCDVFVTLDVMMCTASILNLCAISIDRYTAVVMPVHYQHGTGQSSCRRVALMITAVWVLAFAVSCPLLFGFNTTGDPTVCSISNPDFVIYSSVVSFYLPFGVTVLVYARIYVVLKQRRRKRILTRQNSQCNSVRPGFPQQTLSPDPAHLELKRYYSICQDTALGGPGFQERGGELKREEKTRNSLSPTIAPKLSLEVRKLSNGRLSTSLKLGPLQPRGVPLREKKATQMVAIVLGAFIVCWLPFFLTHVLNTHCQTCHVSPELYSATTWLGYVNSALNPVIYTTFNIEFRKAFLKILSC
Assay: qHTS of D3 Dopamine Receptor Antagonist: qHTS
Settings: D3R cells, DiscoveRx beta-arrestin luminescence, antagonist mode; hits give low values
Outline: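 Cells plated overnight at 1500 cells/well, then exposed to library compounds with dopamine controls for 90 minutes at 37 degrees C. DiscoveRx reagent added for 30–60 minutes at room temperature; luminescence read, quantitative HTS format.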
% is set by controls: 0 for no effect and ±100 for the full control effect.

Row | Structure (SMILES) | max response, negative = inhibition
1 | O=C(Nc1ccc(S(=O)(=O)N2CCc3ccccc3C2)cc1)c1ccccc1 | 19.5%
2 | Cc1ccc(-c2c[n+](CC(=O)Nc3ccccc3)c3n2CCC3)cc1 | -65.6% (active)
3 | COc1ccc([C@H]2C[C@@H](n3cc(COC(=O)c4ccccc4)nn3)[C@H](O)CN2C(=O)c2cccs2)cc1 | -28.2%
4 | C/C(=N\NC(=O)c1ccc(C)cc1)C1C(=O)c2ccccc2C1=O | -89.4% (active)
5 | COC(=O)CN1C(C)=Nc2ccc(Br)cc2C1c1ccccc1 (configuration not stated) | -64% (active)
6 | COc1ccccc1-c1cc2nc(NCc3cccc(Cl)c3)ccn2n1 | 7.72%
7 | COc1ccc2[nH]c3c(c2c1)CCN1C(=O)C(CC(=O)NCCCN(C)C)C[C@H](C(=O)N2CCOCC2)[C@@]31CCC1CCCC1 (some centres not stated) | 37%
8 | Cc1cc(Br)cn2c(Cc3cccc(F)c3)c(-c3cccc(Br)c3)nc12 | 0.913%
9 | C[C@@H]1CN([C@@H](C)CO)C(=O)c2cc(Br)cnc2O[C@@H]1CN(C)C(=O)C1CCCCC1 | 22.5%
10 | OCCC1CN(Cc2cnc(-c3ccccc3)s2)CCN1CCc1ccccc1 (configuration not stated) | -27.8%
11 | Cc1ccc(C(O)c2ncc(-c3ccccc3F)[nH]2)cc1F (configuration not stated) | -0.345%
12 | Cc1ccc(OCCCCN2CCCCC2)c(Br)c1 | -102% (active)
13 | CC(C)CN1C(=O)CN(S(C)(=O)=O)CC1(C)C(=O)NCc1ccccc1 (configuration not stated) | 18.8%
14 | CN1C(=O)/C(=N/OC(=O)c2ccccc2Br)c2ccccc21 | 0.409%
15 | CCN(CC)CCOCCOc1ccc(Cl)c2ccccc12 | -29.6%
16 | CC(Nc1nc(N2CCOCC2)nc2ccccc12)c1ccccc1 (configuration not stated) | -1.04%
17 | Cc1c(NC(=O)c2cc(-c3ccc(Br)cc3)on2)c(=O)n(-c2ccccc2)n1C | -15%
18 | CC(=O)c1cccc(-c2cnc3c(NC=O)cc(-c4cccc(C(=O)N(C)C)c4)cn23)c1 | 39.2%
19 | CN(CC(=O)O)C(=O)c1ccccc1 | -19.9%
20 | CCC(CC)C(=O)N1CC(=O)Nc2ccc(Br)cc2C1c1ccccc1 (configuration not stated) | 4.84%
21 | O=C(c1cc2ccccc2o1)N1CCN(Cc2ccccc2)CC1 | -77.4% (active)
22 | O=C1[C@H]2[C@@H](c3ccc(Cl)cc3)N3C(=O)N(c4cccc(F)c4)C(=O)[C@@]3(Cc3ccccc3)[C@H]2C(=O)N1C1CCCCC1 | -0.596%

Row | Structure (SMILES) | max response, negative = inhibition
23 | Cc1ccc(S(=O)(=O)N2CCC(=O)N([C@H](COCc3ccccc3)Cc3ccccc3)CC2)cc1 | -4.09%
24 | Cc1cc(Br)cn2c(Cc3ccccc3C(F)(F)F)c(-c3ccc(Cl)cc3)nc12 | 3.99%
25 | CCc1nc2c(OCc3ccc(F)c(F)c3)cccn2c1N(C)C(=O)c1ccco1 | 15.7%
26 | COc1ccc(/C(C)=N\NC(=O)c2ccc(-c3ccccc3)cc2)c(F)c1 | -25.6%
27 | COc1ccc(/C=N/NC(=O)c2ccc3c(c2)OCCO3)c(OC)c1 | -64.3% (active)
28 | CC(C)NS(=O)(=O)c1ccc(NC(=O)c2cccnc2)cc1 | 0%
29 | COc1cc2c(cc1OC)C(Nc1ccc(S(N)(=O)=O)cc1)=NC(C)(C)C2 | 3.38%
30 | Cc1ccc(Cl)c(OCC(=O)N2CCc3ccccc3C2)c1 | 1.13%
31 | CC(C)NC(=O)Nc1ccc2c(c1)C(=O)N([C@H](C)CO)C[C@H](C)[C@@H](CN(C)Cc1ccc(C(F)(F)F)cc1)OCCCC[C@@H](C)O2 | -28.7%
32 | COCCCNC(=O)c1cccc2c(-c3ccc(O)c(OC)c3)coc12 | 0.229%
33 | COc1c(O)ccc2c1CN1CCc3cc4c(cc3C1C2)OCO4 (configuration not stated) | -123% (active)
34 | COC(=O)Cn1c2ccc(C)cc2c2nc(C)sc21 | -14.2%
35 | Cc1cccc(NC(=O)c2nc(S(=O)(=O)Cc3ccccc3)ncc2Cl)c1 | -1.08%
36 | CN(c1ccccc1)S(=O)(=O)c1ccc(C(=O)NCc2cccnc2)cc1 | -14.9%
37 | O=C(CN1C(=O)c2cccc3cccc1c23)Nc1ccccc1 | 5.41%
38 | CN(C)CCCOc1ccc(-c2ccc3nccn3c2)cn1 | 1.66%
39 | COc1cc(CCN=Cc2ccccc2O)c([N+](=O)[O-])cc1OC | 2.41%
40 | CN(Cc1ccccc1F)c1cc2c(c3c1ccn3C)C1CCC2O1 (configuration not stated) | -29.6%
41 | COc1cccc(CC2(CO)CCCN(CC3=Cc4cc(OC)ccc4OC3)C2)c1 (configuration not stated) | -6.63%
42 | CCOC(=O)N1CCN(C(=O)C2CCN(Cc3ccc(OC)cc3OC)CC2)CC1 | 0.368%
43 | COc1ccc(-c2csc(C(O)c3cccc(Cl)c3)n2)cn1 (configuration not stated) | -24%
44 | CCCCN(CC)CCCNC(=O)CS(=O)(=O)Cc1nc(-c2cccc(OC)c2)oc1C | -50.9% (active)

Row | Structure (SMILES) | max response, negative = inhibition
45 | CN1CCN(CCCCOc2cccc3ccccc23)CC1 | -59% (active)
46 | CC1(C)Cc2ccccc2/C(=C/C(=O)c2ccccc2)N1 | 3.22%
47 | Cc1nnc(OCC(=O)NCCC2=CCCCC2)c2ccccc12 | -80.1% (active)
48 | O=C(N1CCOCC1)N1CCOCC1 | -50.3% (active)
49 | O=C(NC1=NCCS1)c1ccc(Cl)s1 | -77% (active)
50 | Cc1ccc(Sc2ccc(NC(=O)c3ccc(F)cc3)cc2C#N)cc1 | 0%
51 | CCOP(=O)(OCC)C(Cc1ccccc1)N=C(c1ccccc1)c1ccccc1 (configuration not stated) | -6.96%
52 | COc1ccc(Nc2cc(=O)oc3ccccc23)cc1 | -15.7%
53 | CNC(=S)Nc1ccc([N+](=O)[O-])cc1 | -17.8%
54 | O=C(O)c1ccc(/C=C2\SC(=S)N(NC(=O)c3ccc(Br)cc3)C2=O)cc1 | -21.3%
55 | CCOC(=O)N1CCN(C(=O)C[C@@H]2C[C@@]3(C(=O)OC)CCCCC=C3N(CCC3=CCCCC3)C2=O)CC1 | 18.8%
56 | O=S(=O)(c1cccc(C(F)(F)F)c1)N1c2ccccc2-n2cccc2C1c1cccnc1 (configuration not stated) | 9.86%
57 | O=C(COC(=O)c1ccc(F)cc1)NCC1COc2ccccc2O1 (configuration not stated) | -19.4%
58 | c1ccc2c(c1)CSc1sccc1C2=C1CCNCC1 | -65.7% (active)
59 | Cc1ccc(NC(=S)N(CCCN2CCCC2)Cc2cccn2Cc2ccc(Cl)cc2)cc1 | -19%
60 | CC(C)Nc1nc(NCCOc2ccccc2Cl)c2sccc2n1 | 0%
61 | O=c1cc(CN2CCCCCCC2)c2c(ccc3ccccc32)o1 | 5.7%
62 | NC(Cc1ccccc1)c1csc(Nc2cc(Oc3ccccc3)ncn2)n1 (configuration not stated) | 9.45%
63 | c1ccc(C(c2ccccc2)N2CCN(Cc3nnnn3C3CCCCC3)CC2)cc1 | -13.5%
64 | CCCCN(C=O)c1c(CC)nc2c(OCc3ccccc3C(=O)OC)cccn12 | -3.94%
65 | Cc1ccc(-c2ccc(CN3C(C(C)C)C(=O)N(Cc4cn(CCC5OCCO5)nn4)CCS3(=O)=O)cc2)cc1 (configuration not stated) | 5.58%
66 | COCCNC(=O)C1C(=O)Nc2ccccc2C(=O)N1c1ccc2c(c1)OCCO2 (configuration not stated) | 5.54%

Row | Structure (SMILES) | max response, negative = inhibition
67 | COc1ccc(C(C)(NC(C)=O)c2nc(-c3ccc(S(C)(=O)=O)cc3)cs2)cc1 (configuration not stated) | 0.123%
68 | CN(CC(=O)NC(=O)Nc1ccccc1F)Cc1ccccc1 | -19.2%
69 | CCOc1ccccc1NC(=O)CCN1CCN(S(=O)(=O)c2ccc(OC)cc2)CC1 | 38.4%
70 | Cc1ccccc1NC(=O)Cc1nc(COC(=O)C(C)(C)Oc2ccc(Cl)cc2)cs1 | 24.6%
71 | CCn1cc(C(=O)NCCCN2CCCCCC2)c(=O)c2cc(S(=O)(=O)N3CCc4ccccc4C3)ccc21 | -2.35%
72 | Cc1cc(C)n(-c2ccc(Cl)c(C(=O)O)n2)n1 | -86.2% (active)
73 | CCNC(=S)Nc1ccc2c(c1)c(=O)n(C)n2Cc1ccc(Cl)cc1 | 8.41%
74 | CCCCc1ccc(S(=O)(=O)NC(=O)C2(C)CCN2C(=O)c2ccccc2)cc1 (configuration not stated) | 0.751%
75 | N#CCCn1cnc2ccccc21 | -1.87%
76 | CCOC(=O)CNC(=O)CSc1nnc(COc2ccc(Cl)cc2)n1CC | -55.4% (active)
77 | Oc1ccc(Br)cc1/C=N/Nc1ccccn1 | -57.7% (active)
78 | COc1cccc(S(=O)(=O)NCc2ccc(C(=O)NCc3ccccn3)cc2)c1 | 8.72%
79 | Cc1ccc2c(c1)C1CN(C)CCC1N2C(=S)Nc1ccc(OC(F)F)cc1 (configuration not stated) | -6.37%
80 | CC(C)c1cc(Cn2c3ccccc3c(=O)n2C(C)Cn2cc(C3CC3)nn2)on1 (configuration not stated) | 0.832%
81 | CCOC(=O)c1cnc(-n2nc(C)cc2C)nc1NNc1cc(C)nc(-c2ccccc2)n1 | -53.4% (active)
82 | O=C(NCc1ccccc1Cl)c1csc([C@@H]2O[C@H](CO)[C@@H](O)[C@H]2O)n1 | 0%
83 | Cc1ccc2cc(/C=N/Nc3ccc(C(=O)O)cc3)c(Cl)nc2c1 | 13.3%
84 | COc1c(C)cc(C(O)c2ncc(-c3cccc(C(F)(F)F)c3)[nH]2)cc1C (configuration not stated) | 0%
85 | Cc1ccc2nc(-c3ccco3)c(Cc3cccc(Cl)c3)n2c1 | -5.94%
86 | CN(C)CCNC(=O)Nc1cccc(Cl)c1Cl | -70.3% (active)
87 | COc1cc(CNc2ncnc3c2ncn3[C@H]2CN(Cc3cccs3)C[C@@H](CO)O2)cc(OC)c1OC | 13%
